Bioassay records: PubChem BioAssay, National Center for Advancing Translational Sciences (NCATS)
HT1080 IDH1KD tx: HT-1080 IDH1 knockdown cell toxicity (counter line); AID 686971; 360,000 compounds, 2% hits; HT-1080 IDH1 knockdown viability, ATP luminescence, 48 h; Potency, µM (series often up to 46.1 µM), for the others: top-dose activity, negative = toxicity, usual class: cytotoxic;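 also: potency is read from the fitted curve at half-maximal effect; 0% = DMSO wells and -100% = cell-free medium wells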
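After a 2 h attachment period, IDH1KD HT-1080 cells took pin-transferred compound for 48 h at 37 °C; ATP-based luminescence after 10 min room-temperature reagent incubation reported viability.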
DT40 TDP1 CPT: DT40-hTDP1 cell growth loss with CPT; AID 686979; Potency, µM (series often up to 46.2 µM), inactives show at the top dose activity change, negative = growth inhibition, actives largely listed as inhibitors; chicken DT40 Tdp1-/-;hTDP1 cells + 20 nM CPT, ATP luminescence, 48 h; 420,000 compounds, 12% hits; also: potency is read from the fitted curve at half-maximal effect; nearly all actives have a fitted effect of over 55% in size
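Cell growth measured by CellTiter-Glo luminescence after a minimum 48 h, 37 C compound exposure with 20 nM CPT in Tdp1-knockout DT40 cells stably expressing hTDP1, seeded 400/well; qHTS titration format.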
HT1080NT lethal: kills 2HG-producing HT-1080-NT fibrosarcoma cells. HT-1080-NT fibrosarcoma viability, CellTiter-Glo ATP luminescence, 48 h. Potency, µM (highest dose often 46.1 µM), inactives show top-dose activity, negative = less viability, hits mostly cytotoxic. 360,000 compounds, 1.6% hits;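 also: NT is the 2HG producing partner of a matched IDH1 knockdown line; potency is read from the fitted curve at half-maximal effect; 0% = DMSO-treated cells and -100% = media-only wells without cells; nearly all actives have a fitted effect of over 55% in size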
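Toxicity toward the 2HG-producing NT line was scored as %Activity, normalised to DMSO and no-cell wells, from CellTiter-Glo luminescence after 48 hours' treatment.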
IL1B secr inh: blocks inflammasome-driven IL-1 beta release. THP-1 LPS/ATP IL-1B secretion, AlphaLISA, 16 h; hits give low values. activity change, % at 57.5 µM. 360,000 compounds, 4.7% hits; in the data active = activity change below about -50%; inconclusive = mostly about -30% to -49%
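THP-1 cells pretreated 1 hr with compounds (up to 57.5 uM final), then stimulated with LPS (250 ng/mL final) plus ATP (1.25 mM final); secreted IL-1B measured by AlphaLISA after 16 hr, decreased signal indicating inhibition.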
DT40 TDP1 no CPT: qHTS for Inhibitors of human tyrosyl-DNA phosphodiesterase 1 (TDP1): qHTS in cells in absence of CPT. Potency, µM (series often up to 46.2 µM), inactives show at the top dose activity change, negative = growth inhibition, actives largely listed as inhibitors. 420,000 compounds, 15% hits. AID 686978, 2013. DT40 Tdp1-/- hTDP1 cells, no CPT, ATP luminescence, 48 h; also: potency is read from the fitted curve at half-maximal effect; nearly all actives have a fitted effect of over 55% in size
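Compound effects on proliferation are scored in DT40 Tdp1-/-;hTDP1 cells in the absence of CPT. ATP levels (CellTiter-Glo luminescence) are recorded after a ≥48 hr, 37 °C incubation.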
The depositor's hits bear a star; ? = inconclusive; nt = not tested or not shown; ! = repeats disagree; [ ] = dose if it differs, or a comment. In the library only some 19% were active in any assay of this set; here they are far more common. Unless noted, calls follow the shape of the dose curve; as a rule, active = well fitted curve in the direction sought with a large enough effect; inconclusive = small, poorly fitted or top-dose-only effect, or another doubt; inactive = no such curve, though single readings can be large; an effect the other way counts as inactive or inconclusive. Unless noted, % is scaled to controls: 0 for no effect and ±100 for the full control effect.

SMILES | HT1080 IDH1KD tx | DT40 TDP1 CPT | HT1080NT lethal | IL1B secr inh | DT40 TDP1 no CPT
CC(C)CN(C(=O)c1ccc(C(F)(F)F)cc1)c1c(N)n(CC(C)C)c(=O)[nH]c1=O | -6% | 4% | -8% | 21 | -3%
O=C1C=C(C2OC(CO)C(O)C2O)C(=O)N1 (centres undefined) | 9% | 4.6µM* | 5% | ? | 6.5µM*
COc1ccc(CCn2c(-c3ccco3)nc3ccccc3c2=O)cc1OC | ? | 2.6µM* | -14% | -54* | 2.6µM*
CC(=O)Oc1ccc(/C(C)=N\N2CCN(Cc3ccc(Cl)cc3)CC2)cc1 | 3% | ? | 0% | 8 | -8%
COc1ccc(Cc2c(-c3ccc(C)cc3)nc3cc(C)c(Br)c(C)n23)c(C)c1 | -18% | 2.3µM* | -11% | 0 | ?
CC(=O)Nc1ccc(NC(=O)C2CCN(c3c(Cc4ccccc4)c(C)nc4ncnn34)CC2)cc1 | 1% | ? | 1% | -21 | -28%
CCC1=Nc2cc(C(=O)NC3CCCC3)ccc2Sc2ccc(Br)cc21 | nt | 0.73µM* | nt | nt | 0.73µM*
COc1ccc(CC(=O)OCC(=O)NC2CCCC(C)C2C)cc1 (centres undefined) | 8% | -2% | 10% | 3 | -14%
COc1ccc(-n2nnnc2CNC(=O)C(=O)c2c(C)[nH]c3ccccc23)cc1 | 0% | 7% | 1% | -12 | ?
O=C(NCC1CCCN(C(=O)c2cscn2)C1)c1ccc(-c2ccccc2)cc1 (centres undefined) | -21% | -29% | -21% | ? | 21µM*
CCCNc1nc(Nc2ccc(C)c(Cl)c2)c2cnn(C)c2n1 | -27% | 16µM* | ? | 22 | 23µM*
CCOc1ccc(S(=O)(=O)Nc2ccc(C(=O)N(C)CC(=O)Nc3ccc(OC)cc3)cc2)cc1 | 5% | ? | 1% | -15 | -25%
Cc1ccc(NC(=O)OC(C)N2CCCCC2)cc1NC(=O)OC(C)N1CCCCC1 (centres undefined) | -10% | -10% | -13% | ? | ?
COC(=O)C1=C(c2ccccc2)c2ccccc2S(=O)(=O)N1CC(=O)Nc1cccc(C(C)=O)c1 | nt | -19% | nt | nt | ?
COc1cccc(C(=O)N2CCC(N3CC(C)OC(C)C3)CC2)c1 (centres undefined) | 19% | 9% | 15% | 0 | 3%
Cc1ccc(S(=O)(=O)N2CCOCC2)cc1NC(=O)CNCC1CCCCC1 | 2% | ? | 0% | -11 | ?
Cc1ccc(CSCCC(=O)NCc2ccc(F)cc2Cl)cc1 | nt | 0% | nt | nt | -25%
O=C(Cn1nnc2sc3c(c2c1=O)CCCC3)Nc1ccc(F)c(Cl)c1 | nt | ? | nt | nt | -17%
CCCNC(=O)Nc1nc(CC(=O)OCC)cs1 | 15% | -1% | 17% | 10 | -4%
CCC(Sc1nc2n[nH]c(C)c2c(=N)n1-c1cccc(Cl)c1)C(=O)NCCOC (centres undefined) | ? | 23µM* | -28% | -27 | 13µM*
O=[N+]([O-])c1cccnc1N1CCC(c2cc(-c3ccc(Cl)cc3)n[nH]2)CC1 | -18% | 21µM* | -1% | -85* | 21µM*
Oc1c(Br)cc(/C=N/Nc2nncc3ccccc23)cc1Br | 2% | ? | 11% | -5 | 23µM*
C[C@H](CO)N1C[C@H](C)[C@@H](CN(C)Cc2cccc(F)c2)Oc2cc(-c3cccc(C#N)c3)ccc2S1(=O)=O | -2% | ? | -13% | ? | 23µM*
CCOC(=O)c1ccc(NC(=O)CC2C(=O)N(c3cccc(OC)c3)C(=O)N2CCOC)cc1 (centres undefined) | -6% | -25% | -8% | -8 | -22%
Cc1nnc(N/N=C/c2cc([N+](=O)[O-])c(N3CCC(C)CC3)cc2N2CCC(C)CC2)n1N | -18% | -22% | -5% | -68* | ?
SMILES | HT1080 IDH1KD tx | DT40 TDP1 CPT | HT1080NT lethal | IL1B secr inh | DT40 TDP1 no CPT
COc1ccc(OC)c(CNC(=O)CCC(=O)N2Cc3cccc(OC)c3Oc3ncccc32)c1 | 0% | 1% | 3% | 1 | -22%
Cc1ccc(S(=O)(=O)N2C[C@@H](C)[C@]3(C2)[C@H](O)[C@H](OC(=O)NC2CCCC2)C[C@H]2C(=O)N(c4ccccc4)C(=O)[C@H]23)cc1 | -11% | -18% | -16% | -3 | ?
CCOc1cccc(NC(=O)C2CC(=O)N(C)C(=Nc3cccc(F)c3)S2)c1 (centres undefined) | ? | ? | -30% | 2 | 18µM*
O=C(NC1CCCc2ccccc21)C1CCN(C(=O)c2sccc2-n2cccc2)CC1 (centres undefined) | -6% | 15µM* | 0% | -21 | ?
CCOC(=O)C1=CC[C@@H](c2ccc(F)cc2)N(S(=O)(=O)c2ccc(C)cc2)[C@H]1c1ccccc1 | 5% | 16µM* | 10% | 18 | 23µM*
COc1ccc(NC(=O)C2c3ccccc3OCC(=O)N2Cc2ccco2)cc1 (centres undefined) | 3% | 1% | 0% | -9 | -18%
Cc1ccc(S(=O)(=O)Nc2c(NC3CCCCC3)c3ccccc3oc2=O)cc1 | -9% | ? | -1% | ? | 1%
COc1ccc(/C=N/Nc2cc(C)nc(N3CCOCC3)n2)cc1OC | -13% | 3% | -3% | -24 | ?
CCCCc1nnc(NC(=O)CSCc2cc(=O)n3cc(C)sc3n2)s1 | -6% | -5% | -3% | -6 | 10%
O=C(Nc1nc2ccccc2n1CCOc1ccccc1)c1ccco1 | -25% | 15µM* | -17% | -16 | 15µM*
N#CCCNc1c(Cl)cc(Cl)cc1C(=O)O | 8% | -4% | 8% | 7 | -4%
CCS(=O)(=O)c1ccc2oc(Nc3ccc(C(C)(C)C)cc3)nc2c1 | -15% | 16µM* | -14% | 15 | 15µM*
COc1ccc(Cl)cc1NC(=O)CN(C)C(=O)CCC(=O)c1cc(C)sc1C | -14% | ? | -5% | -53* | -46%
NC(=S)NN=C1CCCCCCCCCC1 | -6% | 3.7µM* | 5% | -1 | 10µM*
CC(=O)Nc1cc(C(=O)N2CC3(C)CC2CC(C)(C)C3)cc2ncn(CCc3ccccn3)c12 (centres undefined) | nt | ? | nt | nt | 23µM*
Cc1ccc(C)c(CN2CCC(CNC(=O)Nc3ccc(C)c(C)c3)CC2)c1 | 1% | ? | 10% | -64* | 15µM*
NC(=O)c1ccc(N2CCN(S(=O)(=O)c3cccs3)CC2)c([N+](=O)[O-])c1 | -12% | 8.2µM* | -5% | -5 | 3.7µM*
COc1ccccc1N1CCN(CCCNC(=O)c2cnn(-c3cccc(Cl)c3)c2C2CCN(C(=O)OC(C)(C)C)CC2)CC1 | nt | 9.2µM* | nt | nt | 7.3µM*
CC(=O)c1c(C(C)=O)c(C)n(-c2nc(-c3ccccc3)c(C)s2)c1C | -8% | ? | 4% | -10 | 13µM*
CCN(CC)C(=O)CSc1ncnc2c(-c3cccs3)nsc12 | -11% | -14% | -18% | -60* | ?
CCCCCCCN(c1ccccc1)[C@@H]1C[C@H]2CCCC(=O)N3CC[C@@H](C1)[C@@H]23 | -26% | 12µM* | -29% | -108* | 10µM*
COc1ccc(S(=O)(=O)N2CCN(C(=O)c3cc(C)nc4ccccc34)CC2)cc1OC | 4% | -7% | 1% | 24 | 10%
